Laboratory results taken from PubChem BioAssay (NCI).
Compounds without any hit were thinned out: in the full panel of roughly 83,000, 20% have a hit.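 A percent growth of 40 corresponds to 60% growth inhibition; 0 means no net growth; -100 means all cells died. Active threshold: below 10.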 Values without a mark were called inactive. Calls of active or inactive are those of the source.

tested on: NCI-H522 lung; experiment: NCI-60 one-dose screen, 48 h (100 = growth as untreated, 0 = no growth, -100 = all killed); details: 10 µM unless noted
Procedure: Growth inhibition of the NCI-H522 human Non-Small Cell Lung tumor cell line is measured as a screen for anti-cancer activity. Cells are grown in 96 well plates and exposed to the test compound for 48 hours. Compounds are tested at a single concentration, which is 10^-5 M for most compounds. The reported endpoint is percent growth (GI% or GIPRCNT), where numbers from 0 - 100% represent growth inhibition, and numbers from -100% - 0 represent cell death. For example, a value of 40 represents 60% growth inhibition. A value of 0 means no net growth occurred over the course of the experiment. A value of -40 indicates 40% of cells at the beginning of the experiment died by the end of the experiment. A value of -100 means all cells are dead at the end of the experiment.
NCI-60 Human Tumor Cell Lines Screen was performed using the standard one-dose NCI protocol, which is described in more detail at https://dtp.cancer.gov/discovery_development/nci-60/default.htm.
Compounds with GIPRCNT values below 10 were considered active. Activity score was based on GIPRCNT using the following formula: […]
Score is 0 for GIPRCNT values of 100 or above, 50 for GIPRCNT values of 0, and 100 for GIPRCNT values of -100.

| Compound | growth |
| --- | --- |
| Cc1ccc(-c2cc(-c3cccnc3)[nH]c(=O)c2C#N)cc1 | 94% |
| O=C(Cc1ccc(F)c(F)c1)Nc1cc(C2(C(F)(F)F)CC2)nn1Cc1ccccc1 | -24.6% (active) |
| COC(=O)/C=C1\S/C(=N\NS(=O)(=O)c2ccc(C)cc2)N(c2ccccc2)C1=O | 91.9% |
| O=C1c2cccc(NCCN=Cc3cc([N+](=O)[O-])ccc3O)c2C(=O)c2c(NCCN=Cc3cc([N+](=O)[O-])ccc3O)cccc21 | 45% |
| COc1cc(/C=C2\C(=O)ON=C2C)cc(OC)c1OC | 98.5% |
| CCCCCCCCCCN(CCCCCCCCCC)CC(=O)c1ccc2cc(Br)c3ccccc3c2c1 | 63.4% |
| Cc1ccc2nc(NC(=O)CSc3nc(-c4ccccc4)c(C#N)c(=O)n3Cc3ccccc3)sc2c1 | 30.5% |
| COC(=O)[C@H](CSC)N(C)C(=O)[C@@H]1CSSC[C@@H](NC(=O)c2nc3ccccc3cc2O)C(=O)NCC(=O)N1C | 45.9% |
| NC(N)=Nc1nc2ccccc2n2c1nc1ccccc12 | 16.1% |
| CCCCCCCCCOc1c(OC)cc(C2CC(=O)Nc3c2c(C)nn3-c2nc3ccccc3[nH]2)cc1OC (stereo not given) | -65.2% (active) |
| Cc1nc2ccccc2n1CC1NC(=O)NC1=O (stereo not given) | 94.9% |
| CC1(C)CC[C@]2(C(=O)N3CCOCC3)CC[C@]3(C)C(=CC[C@@H]4[C@@]5(C)CC[C@H](OC(=O)c6cccnc6)C(C)(C)[C@@H]5CC[C@]43C)[C@@H]2C1 | 73.3% |
| CC(C)=C[C@@H]1c2c(c3ccccc3n(C)c2=O)O[C@H]2c3c(c4ccccc4n(C)c3=O)OC(C)(C)[C@@H]12 | 53.4% |
| COC(=O)[C@]12CC[C@@H](C)[C@H](C)[C@@H]1C1=CC[C@@H]3[C@@]4(C)C(C=O)=C[C@@](C)(COC(=O)c5ccco5)[C@@H]4C(=O)C[C@@]3(C)[C@]1(C)CC2 | 10.7% |
| Cc1ccccc1NC(=O)N/C(N)=N/c1nc(C)c(C)s1 | 16.3% |
| CCOC(=O)c1csc(NC(=O)COc2cccc(/C=C3\Oc4cc(OC)ccc4C3=O)c2)n1 | 49.8% |
| CCOC(=O)c1c(/C=C/C(=O)O)nc2ccccc2c1/C=C/c1ccccc1 | 40.9% |
| CCCCn1c(=O)c2c(nc(NCCc3ccc(O)c(O)c3)n2CCC)n(CCCC)c1=O | -0.778% (active) |
| Cc1cc(/C=C\c2ccc3ccccc3[n+]2C)c(O)c2ncccc12 | 32.1% |
| O=C(Nc1ccc(Nc2ccncc2)cc1)c1ccc(C(=O)Nc2ccc(Nc3ccncc3)cc2)cc1 | 47.4% |

| Compound | growth |
| --- | --- |
| Cc1ccccc1NC(=O)N/C(N)=N/c1nc(-c2cccc([N+](=O)[O-])c2)cs1 | 18% |
| CC(=O)N1N=C(c2ccc(Nc3nc(Nc4ccc(F)cc4)nc(Nc4ccc(F)cc4)n3)cc2)CC1c1cccc([N+](=O)[O-])c1 (stereo not given) | 77% |
| COc1ccc(/C=c2\nc3n(-c4ccccc4)c4nc5c6c(sc5c(=N)n4n-3c2=O)CCCC6)cc1 | 83.4% |
| O=C1CCC2=C3C4CCCCC4C(=O)C4CCCC(OC2C1)C34 (stereo not given) | -32.4% (active) |
| COc1cc(N=Nc2cc(Cc3ccc(N(C)C)cc3)c(N)cc2N(C)C)c2ncccc2c1 | -5.05% (active) |
| N#CC1=C(/N=C/c2ccccc2)Oc2c(ccc3ccccc23)C1c1ccccc1 (stereo not given) | -4.7% (active) |
| C#Cc1cccc(NC(=O)c2ccc(NC(=O)CCl)cc2)c1 | -51.6% [8.25 µM] (active) |
| CC/C=C1/C(=O)C=C[C@@H]1C/C=C\CCCC(=O)O | 24% |
| COc1ccc2cc(-c3cc(OC)c(OC)c(OC)c3)c(=O)oc2c1 | 48.3% |
| CC1=C(SCCC(=O)OC(C[Se]C2=C(C)C(=O)c3ccccc3C2=O)C(=O)NCCCCCC(=O)OCc2ccccc2)C(=O)c2ccccc2C1=O (stereo not given) | 20.7% |
| CC1=NOC(=O)/C1=C\c1ccc(O)cc1 | 97.5% |
| CC(=O)[C@@H]1CC[C@]2(COS(=O)(=O)c3ccc(C)cc3)CC[C@]3(C)[C@H](CC[C@@H]4[C@@]5(C)CCCNC(C)(C)[C@@H]5CC[C@]43C)[C@@H]12 | 89.8% |
| COc1ccc(-c2cc(-c3cc(OC)c(OC)c(OC)c3)c(C#N)c(N3CCOCC3)n2)cc1O | 58.4% |
| Cc1cc(N2CCCC2)nc(NCc2cc(Nc3ccnc4cc(Cl)ccc34)ccc2F)n1 | -50.3% (active) |
| CC/C=C\C[C@H](O)C/C=C1/C(=O)C=C[C@@H]1C/C=C\CCCC(=O)OC | -69.6% (active) |
| CN(C)c1ccc(-c2cc(-c3ccc(Nc4nc(Nc5ccc(Cl)cc5)nc(Nc5ccc(Cl)cc5)n4)cc3)no2)cc1 | 55.9% |
| O=C(N/N=C/C=C/c1ccc([N+](=O)[O-])o1)c1cc2ccccc2cc1O | -62.9% (active) |
| O=C(NC(CSSCC(NC(=O)c1ccccc1)C(=O)O)C(=O)O)c1ccccc1 (stereo not given) | 92.4% |
| O=C1Nc2ccc(F)cc2C12Nc1cc(Cl)ccc1S2 (stereo not given) | 90.9% |
| O=[N+]([O-])c1ccc(Sc2cccc[n+]2[O-])c2nonc12 | -70.8% (active) |
